In the supplement of paper PMC12669032:
Several values for one entry are separate records, joined by “and”; a condition that tells them apart may be missing. Identical values can stand only once. Unmarked numbers belong to inactive results.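 How the source made its calls: active = AUC reduced over 20% with Padj below 0.05 in at least 2 of 3 replicates; inactive = otherwise.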

Legend:
Test in all cases: growth AUC relative to DMSO control (median of replicates) (fraction); higher = more growth (less inhibition), active = hit call of the paper
Conditions in all cases: 20 µM; 24 h
Akkermansia muciniphila = tested on: Akkermansia muciniphila
Procedure, shortened: (§1)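 Gut bacteria were grown singly in mGAM at 37 °C without oxygen, from OD600 0.05, alongside 20 µM compound in 1% DMSO, and OD600 was read each hour for 24 h. Area under the growth curve was normalised to the median of solvent-only wells per plate, or to row and column medians on the industrial chemical plate. The minimum OD was set to 0 beforehand, and the reported value is the median of three biological replicates grown on separate days.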

Bacteroides caccae = tested on: Bacteroides caccae
Procedure, shortened: as §1

Bacteroides clarus = tested on: Bacteroides clarus
Procedure, shortened: as §1

Bacteroides dorei = tested on: Bacteroides dorei
Procedure, shortened: as §1

Bacteroides stercoris = tested on: Bacteroides stercoris
Procedure, shortened: as §1

[1] = tested on: Bacteroides thetaiotaomicron
Procedure, shortened: as §1

Bacteroides uniformis = tested on: Bacteroides uniformis
Procedure, shortened: as §1

[2] = tested on: Bifidobacterium longum subsp. longum
Procedure, shortened: as §1

Clostridium difficile = tested on: Clostridium difficile
Procedure, shortened: as §1

Collinsella aerofaciens = tested on: Collinsella aerofaciens
Procedure, shortened: as §1

| Structure (SMILES) | growth AUC (Akkermansia muciniphila) | growth AUC (Bacteroides caccae) | growth AUC (Bacteroides clarus) | growth AUC (Bacteroides dorei) | growth AUC (Bacteroides stercoris) | growth AUC [1] | growth AUC (Bacteroides uniformis) | growth AUC [2] | growth AUC (Clostridium difficile) | growth AUC (Collinsella aerofaciens) |
| --- | --- | --- | --- | --- | --- | --- | --- | --- | --- | --- |
| CN1COCN(Cc2cnc(Cl)s2)/C1=N/[N+](=O)[O-] | 0.919 | 1 | 0.976 | 0.932 | 1.03 | 0.999 | 0.988 | 0.984 | 1.01 | 1.02 |
| O=[N+]([O-])c1ccc2ccc3cccc4ccc1c2c34 | 0.948 | 0.59 (active) | 0.783 (active) | 0.851 | 0.179 (active) | 0.737 (active) | 0.877 | 1.3 | 0.913 | 0.983 |
| COP(=O)(OC)OC=C(Cl)Cl | 1.04 | 1.05 | 1.01 | 0.984 | 1.17 | 1.03 | 1.03 | 1.04 | 1.05 | 1.01 |
| COc1cnc(OC)n2nc(NS(=O)(=O)c3c(OCC(F)F)cccc3C(F)(F)F)nc12 | 0.962 | 1.03 | 1.01 | 0.993 | 0.991 | 1.01 | 1.01 | 0.994 | 0.993 | 0.991 |
| O=C(Nc1ccc(F)cc1F)c1cccnc1Oc1cccc(C(F)(F)F)c1 | 0.947 | 0.929 | 0.965 | 0.882 | 0.924 | 0.966 | 1.01 | 1 | 0.977 | 0.946 |
| COP(=O)(OC)Oc1ccc(S(C)=O)c(C)c1 (stereo not given) | 0.935 | 0.986 | 0.95 | 1 | 1.02 | 0.972 | 0.994 | 1 | 1.01 | 0.996 |
| CCOP(=S)(OCC)SCS(=O)(=O)CC | 1.08 | 0.96 | 1.01 | 0.977 | 1.09 | 0.996 | 0.984 | 0.951 | 1.01 | 1.02 |
| Cc1cccc(C)c1N(Cn1cccn1)C(=O)CCl | 1.02 | 0.829 | 0.997 | 0.974 | 1.01 | 0.987 | 0.969 | 1.07 | 1.01 | 0.952 |
| CC(C)(C)N(NC(=O)c1ccc(Cl)cc1)C(=O)c1ccccc1 | 0.852 | 0.973 | 0.986 | 0.983 | 1.02 | 0.939 | 1.01 | 1.04 | 1.11 | 1.02 |
| N#Cc1nn(-c2c(Cl)cc(C(F)(F)F)cc2Cl)c(N)c1S(=O)(=O)C(F)(F)F | 1.09 | 0.823 | 0.966 | 0.961 | 1.16 | 0.996 | 0.961 | 0.936 | 0.866 | 1.03 |
| O=C(O)C(F)(F)C(F)(F)C(F)(F)C(F)(F)C(F)(F)C(F)(F)F | 0.965 | 1.03 | 1 | 1.01 | 1 | 1 | 1.02 | 1.04 | 1 | 1.02 |
| COCC(C)N(C(=O)CCl)c1c(C)csc1C (stereo not given) | 1.35 | 1.03 | 1.01 | 0.929 | 1.04 | 0.973 | 0.93 | 0.841 | 0.847 | 0.922 |
| N#CC(CCc1ccc(Cl)cc1)(Cn1cncn1)c1ccccc1 (stereo not given) | 1.02 | 0.967 | 0.961 | 0.952 | 0.941 | 0.94 | 0.873 | 0.978 | 0.957 | 0.968 |
| CCOC(=O)CCN(Cc1ccccc1)SN(C)C(=O)O/N=C(/C)SC | 0.948 | 0.993 | 0.979 | 1.04 | 1.09 | 0.991 | 1.09 | 1.03 | 1.01 | 1.02 |
| Clc1cc(Cl)c(Cl)c(Cl)c1 | 0.953 | 0.971 | 0.989 | 0.957 | 0.887 | 0.997 | 1.02 | 1 | 0.977 | 0.922 |
| CC(Oc1ccc(Oc2nc3ccc(Cl)cc3o2)cc1)C(=O)O (racemic) | 0.992 | 1.05 | 0.995 | 0.996 | 1.25 | 0.996 | 0.962 | 1.03 | 0.987 | 1.03 |
| COc1c(Cl)ccc(Cl)c1Cl | 1.02 | 0.971 | 0.985 | 0.995 | 1.19 | 1.01 | 0.99 | 1.04 | 1.01 | 0.98 |
| O=C(O)c1cc(Oc2ccc(C(F)(F)F)cc2Cl)ccc1[N+](=O)[O-] | 1.01 | 1.04 | 0.925 | 0.916 | 0.84 | 1.02 | 0.985 | 1.06 | 0.966 | 0.956 |
| CCOP(=O)(NC(C)C)Oc1ccc(S(C)=O)c(C)c1 (stereo not given) | 1.01 | 0.999 | 1.04 | 1.04 | 1.02 | 0.997 | 1.02 | 1.06 | 1.08 | 1 |
| ClC1=C(Cl)[C@]2(Cl)C3CC=CC3[C@@]1(Cl)C2(Cl)Cl (stereo not given in full) | 0.898 | 1.03 | 0.999 | 0.992 | 0.973 | 0.981 | 0.971 | 0.994 | 0.997 | 0.965 |
| CC(=NCc1ccc(Cl)nc1)NC#N | 1.01 | 1.02 | 1.05 | 1.04 | 1.1 | 0.99 | 1.03 | 1.02 | 1.03 | 1.02 |
| CC1COC(Cn2cncn2)(c2ccc(Oc3ccc(Cl)cc3)cc2Cl)O1 (stereo not given) | 1.03 | 0.868 | 0.898 | 0.91 | 1.12 | 0.854 | 0.839 | 0.938 | 0.881 | 0.977 |
| CCC(C)(CC)c1cc(NC(=O)c2c(OC)cccc2OC)on1 | 1.05 | 1.01 | 0.949 | 1.03 | 1.04 | 0.959 | 0.965 | 1.04 | 1 | 0.959 |
| O=S1OC[C@@H]2[C@H](CO1)[C@]1(Cl)C(Cl)=C(Cl)[C@@]2(Cl)C1(Cl)Cl (stereo not given in full) | 0.871 and 0.977 | 0.96 and 1.01 | 0.957 and 0.941 | 0.965 and 0.954 | 0.913 and 0.734 | 0.959 and 0.894 | 0.903 and 0.899 | 0.963 and 0.916 | 0.98 and 0.994 | 0.99 and 0.941 |
| O=c1oc2ccccc2c(O)c1C1CC(c2ccc(OCc3ccc(C(F)(F)F)cc3)cc2)Cc2ccccc21 (mixture of isomers) | 0.908 | 0.919 | 0.548 (active) | 1.02 | 0.176 (active) | 0.97 | 0.989 | 0.525 (active) | 0.0158 (active) | 0.788 (active) |
| O=[N+]([O-])c1c(Cl)c(Cl)cc(Cl)c1Cl | 1.02 | 0.973 | 1.01 | 1.01 | 1.19 | 1.04 | 0.992 | 0.98 | 1.02 | 1.05 |
| CCOP(=S)(OCC)SCSP(=S)(OCC)OCC | 0.958 | 1 | 0.949 | 0.974 | 1.04 | 1.01 | 0.981 | 1.03 | 0.995 | 0.996 |
